The values that follow come from PubChem BioAssay AID1835 (Johns Hopkins Ion Channel Center, 2009).

The whole screen tested about 2,400 compounds, of which about 750 (31%) were called active.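 How the source made its calls: active means median signal gain over dofetilide-blocked control wells reaching their mean plus 3 SD, so readout 1 at least 0; inactive means the rest.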 The list shows a part of the results.

In this assay the target is Voltage-gated inwardly rectifying potassium channel KCNH2 (Homo sapiens) (UniProt Q12809). The assay can be described thus: modulators restoring hERG flux under dofetilide – cell-based, thallium flux, duplicate retest, dofetilide IC70, confirmation (AID 1835). The settings on record: hERG cell line, FluxOR thallium flux, dofetilide-blocked; at 10 µM; hits give high values. In general terms: hERG is a cardiac potassium channel; its block is linked to QT prolongation.
Sequence of Voltage-gated inwardly rectifying potassium channel KCNH2 (Homo sapiens) (Q12809 whole entry, looked up): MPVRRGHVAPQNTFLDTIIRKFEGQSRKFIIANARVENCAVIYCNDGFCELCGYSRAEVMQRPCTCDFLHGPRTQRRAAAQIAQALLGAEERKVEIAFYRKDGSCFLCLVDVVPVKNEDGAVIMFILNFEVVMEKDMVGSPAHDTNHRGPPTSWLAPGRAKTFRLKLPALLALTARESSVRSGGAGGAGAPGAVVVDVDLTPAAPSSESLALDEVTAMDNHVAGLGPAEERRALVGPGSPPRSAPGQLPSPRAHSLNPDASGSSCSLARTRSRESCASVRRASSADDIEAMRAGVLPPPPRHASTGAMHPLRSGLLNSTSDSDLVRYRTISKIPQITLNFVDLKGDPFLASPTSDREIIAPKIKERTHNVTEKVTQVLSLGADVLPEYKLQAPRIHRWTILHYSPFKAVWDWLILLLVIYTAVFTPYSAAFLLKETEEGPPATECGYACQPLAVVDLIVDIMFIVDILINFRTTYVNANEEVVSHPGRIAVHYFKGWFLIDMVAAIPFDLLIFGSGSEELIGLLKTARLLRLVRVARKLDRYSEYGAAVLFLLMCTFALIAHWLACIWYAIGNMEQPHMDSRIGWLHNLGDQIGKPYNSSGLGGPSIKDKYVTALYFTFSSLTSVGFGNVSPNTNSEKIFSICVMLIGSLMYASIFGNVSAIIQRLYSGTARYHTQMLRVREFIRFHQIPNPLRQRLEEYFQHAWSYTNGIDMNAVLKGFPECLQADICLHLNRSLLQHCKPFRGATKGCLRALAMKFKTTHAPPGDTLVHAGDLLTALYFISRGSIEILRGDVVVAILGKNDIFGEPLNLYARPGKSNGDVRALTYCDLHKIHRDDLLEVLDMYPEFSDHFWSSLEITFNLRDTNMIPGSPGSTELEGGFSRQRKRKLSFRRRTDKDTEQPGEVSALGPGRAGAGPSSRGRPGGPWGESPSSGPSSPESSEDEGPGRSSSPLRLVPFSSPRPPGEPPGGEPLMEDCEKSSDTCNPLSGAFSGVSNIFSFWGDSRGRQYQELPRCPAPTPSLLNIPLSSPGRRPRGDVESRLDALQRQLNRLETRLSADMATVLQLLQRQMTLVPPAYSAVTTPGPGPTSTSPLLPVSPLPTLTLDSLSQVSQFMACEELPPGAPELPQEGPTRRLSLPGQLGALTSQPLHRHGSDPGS
Turning to `S=c1[nH]c2ccc(Cl)cc2s1`, the activity increase over dofetilide control, less the hit threshold was 91% (active).

On to `CC(=O)Nc1ccccc1NC(=O)C/C(C)=N/NC(=O)c1ccc([N+](=O)[O-])c(Cl)c1`, for which the activity increase over dofetilide control, less the hit threshold is -13% (inactive). As for `CC1=NN(C(=O)c2cc(C)nn2C)C(O)(C(F)(F)F)C1` (centres undefined), the figure is -14% (inactive). Then `O=C(Nc1c[nH]c(=O)[nH]c1=O)c1ccc2c(c1)C(=O)N(c1cccc([N+](=O)[O-])c1)C2=O`, with -10% (inactive); and `Cc1ccc(NC(=O)c2ccc3c(c2)OCO3)cc1Cl`, with -10% (inactive); and `Oc1c(Cl)cc(CN2CCCCC2)c2cccnc12`, with -6% (inactive). Then `COc1ccc(/C=N/NC(=O)c2ccncc2)cc1CN1CCCc2ccccc21`, with 3% (active).

Regarding `O=C(OCc1ccccc1)/C(=C/c1cccc([N+](=O)[O-])c1)NC(=O)c1ccco1`, the activity increase over dofetilide control, less the hit threshold is -5% (inactive). For the molecule `CCOc1ccc2nc(/N=C/c3nc(-c4ccc(Br)cc4)oc3O)sc2c1`, the activity increase over dofetilide control, less the hit threshold is 11% (active).

As for `COc1ccccc1C(=O)NC(=S)NNC(=O)c1sc2ccccc2c1Cl`, the activity increase over dofetilide control, less the hit threshold is -18% (inactive). As for `O=C(NC(=S)Nc1ccccc1)c1csnn1`, the activity increase over dofetilide control, less the hit threshold is 88% (active). For the molecule `CNC(=O)c1c(O)c2cccc3c2n(c1=O)CC3`, the activity increase over dofetilide control, less the hit threshold is -17% (inactive).

As to `O=C1CN(S(=O)(=O)c2ccccc2)CC(=O)N1CCc1ccccc1`, the activity increase over dofetilide control, less the hit threshold was -6% (inactive). Consider `S=c1nc(COc2ccccc2)[nH]c2ccccc12`, for which the activity increase over dofetilide control, less the hit threshold was 100% (active).

For `COc1ccc(C(=O)O/N=C(\N)c2ccccn2)cc1[N+](=O)[O-]`, the activity increase over dofetilide control, less the hit threshold is -11% (inactive). For the molecule `O=c1[nH]c2ccccc2nc1C(F)(F)C(F)F`, the activity increase over dofetilide control, less the hit threshold is -11% (inactive). As to `O=C(c1c(O)c2ccccc2oc1=O)C1CCCCC1`, the activity increase over dofetilide control, less the hit threshold was -4% (inactive). Consider `CCN(CC(=O)Nc1c(F)cccc1F)C(=O)c1ccc(Cl)c(S(=O)(=O)N2CCCCC2)c1`, for which the activity increase over dofetilide control, less the hit threshold was -19% (inactive). Then `Cc1cc(NC(=O)CSc2nc(C3CC3)nc3sc(C)c(C)c23)no1`, with 26% (active); and `Cc1cccc(N2CCN(C(=O)C3CCN(S(=O)(=O)c4cccnc4)CC3)CC2)c1C`, with -8% (inactive). `COC(=O)c1ccc(NC(=S)NC(=O)c2cc(-c3ccccc3)nc3ccccc23)cc1`: the activity increase over dofetilide control, less the hit threshold is 11% (active). As to `C=CCN1C(=O)C(Cc2ccc(OCC)cc2)SC1=Nc1ccc(C(=O)O)cc1` (centres undefined), the activity increase over dofetilide control, less the hit threshold is -11% (inactive). Then `NNC(=O)CNc1ccccc1Cl`, with -9% (inactive); and `COc1ccc(C)cc1S(=O)(=O)NC1CCCCC1`, with -5% (inactive).

Turning to `O=C(O)CCCn1cc(NC(=O)COc2ccc(F)cc2)cn1`, the activity increase over dofetilide control, less the hit threshold is -17% (inactive). In the case of `CCCCn1c(=S)[nH]c2ccccc2c1=O`, the activity increase over dofetilide control, less the hit threshold was 3% (active). Turning to `COc1ccc(OC)c(NC(=O)C(=O)NNC(=O)c2cccs2)c1`, the activity increase over dofetilide control, less the hit threshold was 8% (active). For `COC(=O)Cc1[nH]n(-c2nc3ccccc3s2)c(=O)c1C(C)=Nc1ccc(C)cc1`, the activity increase over dofetilide control, less the hit threshold is -1% (inactive).

Take `O=C1C=C(NCCN2CCOCC2)C(=O)c2cnccc21`: the activity increase over dofetilide control, less the hit threshold was -3% (inactive). As for `Cc1cc(C(F)(F)F)c2sc(N)nc2n1`, the figure is -11% (inactive); as for `COc1ccc(S(=O)(=O)c2snnc2C)cc1`, -2% (inactive); as for `S=c1nc(C2CC2)[nH]c2ccccc12`, 34% (active).

Take `COc1cccc(C(=O)Nc2cccc(-c3ccc(N4CCOCC4)nn3)c2)c1`: the activity increase over dofetilide control, less the hit threshold was -14% (inactive).

As for `CCOC(=O)CN1N=C(/C=C/c2ccc(OC)cc2)CCC1=O`, the activity increase over dofetilide control, less the hit threshold is -25% (inactive).

For the molecule `CCC(=O)Nc1cc(=O)[nH]c2ncnn12`, the activity increase over dofetilide control, less the hit threshold was -24% (inactive). For the molecule `O=C(COc1ccccc1)Nc1ccc(S(=O)(=O)Nc2ccccn2)cc1`, the activity increase over dofetilide control, less the hit threshold was -18% (inactive). As for `O=C(NC(=S)Nc1ccc(N2CCCCC2)cc1)c1ccco1`, the figure is 45% (active); as for `Cc1ccc(NC(=O)c2cc(-c3ccc4c(c3)OCO4)on2)cc1`, -6% (inactive). Regarding `O=C(NC(=S)Nc1nc(-c2ccccc2)cs1)c1cncc(Br)c1`, the activity increase over dofetilide control, less the hit threshold is 1% (active). Turning to `Cc1cc([N+](=O)[O-])ccc1-c1ccc(C2Nc3ccccc3C(=O)N2O)o1` (centres undefined), the activity increase over dofetilide control, less the hit threshold is 7% (active).

Consider `Cn1c2ccccc2c(=O)c2c(=O)n(Cc3ccco3)c(-c3ccc(Cl)cc3Cl)nc21`, for which the activity increase over dofetilide control, less the hit threshold was -10% (inactive). Then `CCOc1cccc(C(=O)Nc2ccc3[nH]ncc3c2)c1`, with -18% (inactive); and `COc1cc(OC)c(C2=NOC(C(=O)Nc3ccc4c(c3)OCO4)C2)cc1Cl` (centres undefined), with -21% (inactive).

`COc1cccc(CCNS(=O)(=O)CCNC(=O)c2cccc(OC)c2)c1`: the activity increase over dofetilide control, less the hit threshold is -15% (inactive).

For `Cc1nc2c(C(=O)NCc3cccs3)cnn2c(C)c1Cc1ccccc1`, the activity increase over dofetilide control, less the hit threshold was -12% (inactive). Then `Cc1ccc(C)c(NC(=S)c2nc3ccccc3s2)c1`, with -10% (inactive); and `CCc1nc(C)ccc1OCC(=O)N1CCc2c([nH]c3ccccc23)C1c1ccccn1` (centres undefined), with -24% (inactive); and `CCCCC(=O)Nc1ccc(NCc2ccc(C)s2)cc1`, with 14% (active). As for `CNC(=S)N/N=C/c1cc(Br)cc(Br)c1O`, the figure is -3% (inactive); as for `Cc1ccccc1OC(=O)n1c(=S)oc2cc(Cl)ccc21`, -1% (inactive); as for `CCCCCCc1c(O)nc(SCC(=O)O)[nH]c1=O`, -16% (inactive). `CN(C(=O)CSc1ncnc2sc(-c3ccccc3)cc12)C1CCS(=O)(=O)C1` (centres undefined): the activity increase over dofetilide control, less the hit threshold was 82% (active). For the molecule `C=C(C)CSc1nnc2[nH]c(=O)cc(N)n12`, the activity increase over dofetilide control, less the hit threshold was -19% (inactive). As for `COc1cc2c(=O)nc3n(c2cc1OC)C(c1ccccc1)N=C(N)N3` (centres undefined), the figure is -8% (inactive).

For `COc1ccc(/C=C/C(=O)NC(=S)NNC(=O)c2cccs2)cc1`, the activity increase over dofetilide control, less the hit threshold was -24% (inactive). Then `S=c1[nH]cnc2scc(-c3ccccc3)c12`, with 51% (active); and `Cc1ccc2c(c1)c1nnc(SCC(=O)Nc3ccc(N(C)C)cc3)nc1n2CC(=O)O`, with -9% (inactive). As for `Cc1snnc1C(=O)NC(=S)Nc1ccccc1`, the figure is 30% (active). Take `O=C(NC(=S)Nc1nc(-c2ccc(Br)cc2)cs1)c1ccco1`: the activity increase over dofetilide control, less the hit threshold was 10% (active). Then `Cc1cccnc1NC(=O)c1csnn1`, with -3% (inactive). `COc1ccc(-c2cc(C(F)(F)F)nc(SCC(=O)NCc3cccs3)n2)cc1`: the activity increase over dofetilide control, less the hit threshold was -18% (inactive).

With `COC(=O)c1cc2sc(Cl)cc2n1CC(=O)NCC1CCCO1` (centres undefined), the activity increase over dofetilide control, less the hit threshold is -8% (inactive). Turning to `O=C(CCC(=O)N1CCN(S(=O)(=O)c2ccccc2)CC1)c1cccs1`, the activity increase over dofetilide control, less the hit threshold is -14% (inactive). As for `S=c1[nH]nc(-c2ccco2)n1/N=C/C(Cl)=C/c1ccccc1`, the activity increase over dofetilide control, less the hit threshold was -14% (inactive).
